# Laboratory results reported in PubChem BioAssay (Tox21).
# Unmarked numbers belong to inactive results. Inconclusive results are not listed. Where a call stands in place of a potency, no number is given. Activity calls are given as the source filed them. Unless noted, calls follow the shape of the dose curve; as a rule, active = well fitted curve in the direction sought with a large enough effect in the repeat runs; inconclusive = weak or mixed curves; inactive = no such curve, though single readings can be large; an effect the other way counts as inactive or inconclusive.
# Assays:
# [1] = qHTS assay to identify small molecule agonists of the estrogen receptor alpha (ER-alpha) signaling pathway in the presence of an antagonist - cell viability counter screen (AID 1259386);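 also: series mostly up to about 92 µM; cells exposed to compounds for 22 h at 37 °C before the viability read; nearly all actives have a fitted effect of over 30% in size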
# How it was run: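 Viability counter screen using VM7Luc4E2 (full-length ER-alpha, four ERE-luciferase). The cells were treated with compounds alongside ICI-182,780 10.0nM for 22hr, and live-cell protease fluorescence was quantified with CellTiter-Fluor.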
# [2] = molecular target: Progesterone receptor (Homo sapiens) (UniProt P06401); assay: qHTS assay to identify small molecule agonists of the progesterone receptor (PR) signaling pathway (AID 1346784; calls by dose curve; also: nearly all actives have a fitted effect of over 30% in size)
# How it was run: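 PR-UAS-bla HEK 293T cells (beta-lactamase reporter under UAS) in 2% charcoal-stripped FBS, dosed with 23 nL compound after 6 hr, incubated 16hr at 37C. LiveBLAzer B/G FRET substrate added, fluorescence read after 2 hours.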
# [3] = molecular target: Progesterone receptor (Homo sapiens) (UniProt P06401); assay: qHTS assay to identify small molecule antagonists of the progesterone receptor (PR) signaling pathway (AID 1346795; active = well fitted inhibition curve with a large enough effect in the signal ratio in the repeat runs, not every such curve was filed as active; the % refers to the signal ratio)
# How it was run: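 PR-UAS-bla HEK293T cells with beta-lactamase reporter under UAS control, in 2% charcoal-stripped FBS, treated with compounds plus 1 nM promegestone (R5020, final) for 16 hr at 37C. Read-out: FRET beta-lactamase substrate fluorescence after 2 hr at room temperature.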
# [4] = qHTS assay to identify small molecule antagonists of the progesterone receptor (PR) signaling pathway - cell viability counter screen (AID 1346798); also: series mostly up to about 92 µM; nearly all actives have a fitted effect of over 50% in size
# How it was run: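 PR-UAS-bla HEK293T cells, 3,000/well in 2% charcoal-stripped FBS medium, dosed with compounds plus R5020 agonist and incubated 16 h at 37C. Viability then measured in the same wells by CellTiter-Glo luminescence after 30 min at RT.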
# [5] = qHTS assay to identify small molecule agonists of the progesterone receptor (PR) signaling pathway - cell viability counter screen (AID 1346799; calls by dose curve; also: nearly all actives have a fitted effect of over 45% in size)
# How it was run: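 Counter screen in the PR-UAS-bla HEK293T wells (2% charcoal-stripped FBS, 16 h compound exposure at 37 C) after the bla read. CellTiter-Glo added, 30 min at room temperature, luminescence read as cell viability.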
# [6] = qHTS assay to identify small molecule antagonists of the TGF-beta/Smad signaling pathway - cell viability counter screen (AID 1346824); also: nearly all actives have a fitted effect of over 50% in size
# How it was run: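 SBE-bla HEK 293T cells were plated overnight at 37 C, then given compounds in DMSO plus TGF-beta1 (added as 0.25 ng/mL solution) for 5 hr. After the bla read, CellTiter-Glo was added to the same wells and luminescence read after 30 min at room temperature.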
# [7] = qHTS assay to identify small molecule agonists of the TGF-beta/Smad signaling pathway - cell viability counter screen (AID 1346829); also: top concentration of the series differs between compounds; nearly all actives have a fitted effect of over 45% in size
# How it was run: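 Luminescence from CellTiter-Glo, read after a 30 min room-temperature incubation, gives cell viability of SBE-bla HEK 293T cells treated 5 hr with compounds at 37 C.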
# [8] = qHTS assay to identify small molecule agonists of the TGF-beta/Smad signaling pathway (AID 1346859; active = well fitted activation curve with a large enough effect in the signal ratio in the repeat runs, not every such curve was filed as active; the % refers to the signal ratio; also: series mostly up to about 77 µM)
# How it was run: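 SBE-bla HEK293T cells plated overnight, then compound exposure for 5 h at 37 C. Beta-lactamase reporter read with LiveBLAzer B/G FRET substrate after 2 h at room temperature, fluorescence at 405 nm excitation, 460/530 nm emission.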
# [9] = molecular target: Thyrotropin-releasing hormone receptor (Homo sapiens) (UniProt P34981); assay: qHTS assay to identify small molecule antagonists of the thyrotropin-releasing hormone receptor (TRHR) signaling pathway (AID 1346877; active = well fitted inhibition curve with a large enough effect in the repeat runs, not every such curve was filed as active; also: series mostly up to about 51 µM)
# How it was run: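 Following an 18 h incubation at 37 °C and a 2 h calcium dye load, TRHR-HEK293 cells were exposed to compound (5 min, room temperature) and challenged with TRH, 1 nM final.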
# [10] = molecular target: Thyrotropin-releasing hormone receptor (Homo sapiens) (UniProt P34981); assay: qHTS assay to identify small molecule agonists of the thyrotropin-releasing hormone receptor (TRHR) signaling pathway (AID 1346891; calls by dose curve; also: series mostly up to about 58 µM)
# How it was run: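 HEK293 cells expressing TRHR plated 18 h at 37 C/5% CO2, calcium dye-loaded 2 h at 37 C, then compound added (agonist mode); kinetic calcium fluorescence read 3 min at 1 s intervals; 15 concentrations in triplicate.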
# [11] = Human pregnane X receptor (PXR) small molecule agonists, qHTS cell viability counter screen (AID 1346977); also: nearly all actives have a fitted effect of over 50% in size
# How it was run: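 PXR-Luc HepG2 cells (2,000/well, 5% charcoal-stripped FBS) preincubated 5 hr, then exposed to compounds 24 hr at 37 C. Viability read in the same wells by CellTiter-Fluor fluorescence, reagent added at 23 hr, 1 hr incubation.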
# [12] = Caspase-3/7 induction in HepG2 cells by small molecules, qHTS assay (AID 1346978); also: nearly all actives have a fitted effect of over 15% in size; also: potency is read from the fitted curve at half-maximal effect
# How it was run: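 Wild-type HepG2 cells (2,000/well) were settled 5 h at 37 C, 5% CO2, then exposed to compounds in DMSO for 17 h. Caspase-3/7 activity was read by luminescence 30 min after adding Caspase-Glo 3/7 reagent at room temperature.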
# [13] = Caspase-3/7 induction in CHO-K1 cells by small molecules, qHTS cell viability counter screen (AID 1346979); also: nearly all actives have a fitted effect of over 35% in size
# How it was run: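 Wild-type CHO-K1 cells (1,500/well) treated with compound after 5 h plating; after 16 h at 37C, viability read as CellTiter-Fluor fluorescence following 1 h reagent incubation, in the same wells as the caspase read.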
# [14] = Caspase-3/7 induction in CHO-K1 cells by small molecules, qHTS assay (AID 1346980); also: nearly all actives have a fitted effect of over 15% in size
# How it was run: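 Wild-type cells were seeded at 1,500 per well and settled 5 hr at 37 C, 5% CO2, then exposed to DMSO-dissolved compounds for 17 hr. Caspase-Glo 3/7 reagent was added, and luminescence was read after 30min at room temperature.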
# [15] = Caspase-3/7 induction in HepG2 cells by small molecules, qHTS cell viability counter screen (AID 1346981); also: series mostly up to about 92 µM; nearly all actives have a fitted effect of over 30% in size
# How it was run: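 Viability determined by CellTiter-Fluor fluorescence in HepG2 wells also used for the luminescent Caspase-Glo 3/7 read. Compounds were present for 16 hr at 37 C, 5% CO2 before reagent addition.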
# [16] = molecular target: Nuclear receptor subfamily 1 group I member 2 (Homo sapiens) (UniProt O75469); assay: Human pregnane X receptor (PXR) small molecule agonists, qHTS assay (AID 1346982); also: nearly all actives have a fitted effect of over 35% in size
# How it was run: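 Compound-induced hPXR transactivation of a CYP3A4 luciferase reporter was scored in HepG2 PXR-Luc cells over 24 hr at 37 C, 5% CO2, by luminescence.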
# [17] = molecular target: Nuclear receptor subfamily 1 group I member 2 (Rattus norvegicus) (UniProt Q9R1A7); assay: Rat pregnane X receptor (rPXR) activation by small molecules, qHTS assay (AID 1346983); details: rPXR luciferase reporter cells, One-Glo luminescence, 24 h; active compounds read high; also: nearly all actives have a fitted effect of over 20% in size
# How it was run: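 Cell-based rPXR luciferase reporter assay, 2,000 cells per well, rested 5hr at 37 C before compound addition in DMSO, then 24 hr at 37 C. One-Glo reagent was added and luminescence read after 30 min at room temperature.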
# Chain of Progesterone receptor (Homo sapiens) (P06401 whole entry, looked up): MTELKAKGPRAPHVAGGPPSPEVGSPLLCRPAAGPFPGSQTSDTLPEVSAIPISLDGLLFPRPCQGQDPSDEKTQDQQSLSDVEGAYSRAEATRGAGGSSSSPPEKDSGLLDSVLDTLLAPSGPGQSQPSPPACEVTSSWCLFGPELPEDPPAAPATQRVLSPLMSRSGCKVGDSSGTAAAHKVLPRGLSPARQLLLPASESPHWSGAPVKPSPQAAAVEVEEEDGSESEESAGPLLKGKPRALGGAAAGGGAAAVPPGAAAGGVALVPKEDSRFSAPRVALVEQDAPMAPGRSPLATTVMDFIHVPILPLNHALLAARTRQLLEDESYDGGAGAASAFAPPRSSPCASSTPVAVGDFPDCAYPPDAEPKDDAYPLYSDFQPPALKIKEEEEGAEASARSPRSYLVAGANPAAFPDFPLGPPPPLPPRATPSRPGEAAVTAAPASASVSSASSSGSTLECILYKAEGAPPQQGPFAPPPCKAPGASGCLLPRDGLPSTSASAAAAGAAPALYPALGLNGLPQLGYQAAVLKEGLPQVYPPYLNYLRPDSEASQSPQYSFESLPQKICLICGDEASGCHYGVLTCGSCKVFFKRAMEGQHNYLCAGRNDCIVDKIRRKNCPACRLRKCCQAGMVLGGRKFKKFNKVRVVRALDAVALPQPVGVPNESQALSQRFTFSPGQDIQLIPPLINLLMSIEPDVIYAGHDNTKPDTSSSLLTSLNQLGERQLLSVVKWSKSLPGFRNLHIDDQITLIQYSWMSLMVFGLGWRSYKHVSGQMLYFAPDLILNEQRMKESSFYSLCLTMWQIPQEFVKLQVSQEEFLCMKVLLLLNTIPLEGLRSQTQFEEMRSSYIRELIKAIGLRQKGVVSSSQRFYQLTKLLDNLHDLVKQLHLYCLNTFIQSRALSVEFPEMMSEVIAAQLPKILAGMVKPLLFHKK
# Chain of Nuclear receptor subfamily 1 group I member 2 (Homo sapiens) (O75469 whole entry, looked up): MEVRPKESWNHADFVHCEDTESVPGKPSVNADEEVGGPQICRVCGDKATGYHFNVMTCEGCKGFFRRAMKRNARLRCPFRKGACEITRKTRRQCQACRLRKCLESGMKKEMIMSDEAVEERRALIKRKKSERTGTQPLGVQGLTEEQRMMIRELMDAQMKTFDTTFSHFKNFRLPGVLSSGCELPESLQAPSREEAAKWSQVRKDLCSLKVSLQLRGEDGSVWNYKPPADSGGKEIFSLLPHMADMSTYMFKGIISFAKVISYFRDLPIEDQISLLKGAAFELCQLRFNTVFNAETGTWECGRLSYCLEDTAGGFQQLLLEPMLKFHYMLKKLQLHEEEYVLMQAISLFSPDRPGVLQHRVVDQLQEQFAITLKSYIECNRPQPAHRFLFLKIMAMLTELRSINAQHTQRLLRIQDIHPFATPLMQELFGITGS
# Chain of Thyrotropin-releasing hormone receptor (Homo sapiens) (P34981 whole entry, looked up): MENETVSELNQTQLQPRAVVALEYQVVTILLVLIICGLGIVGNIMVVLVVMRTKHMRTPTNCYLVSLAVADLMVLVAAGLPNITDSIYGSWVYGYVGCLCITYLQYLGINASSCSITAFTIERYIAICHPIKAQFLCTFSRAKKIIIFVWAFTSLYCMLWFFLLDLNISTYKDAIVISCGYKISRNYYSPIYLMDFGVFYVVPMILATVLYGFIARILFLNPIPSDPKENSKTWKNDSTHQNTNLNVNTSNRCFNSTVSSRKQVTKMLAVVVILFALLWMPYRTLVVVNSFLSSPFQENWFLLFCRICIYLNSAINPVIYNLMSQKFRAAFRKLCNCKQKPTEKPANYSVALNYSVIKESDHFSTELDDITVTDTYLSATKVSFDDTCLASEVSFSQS
# Chain of Nuclear receptor subfamily 1 group I member 2 (Rattus norvegicus) (Q9R1A7 whole entry, looked up): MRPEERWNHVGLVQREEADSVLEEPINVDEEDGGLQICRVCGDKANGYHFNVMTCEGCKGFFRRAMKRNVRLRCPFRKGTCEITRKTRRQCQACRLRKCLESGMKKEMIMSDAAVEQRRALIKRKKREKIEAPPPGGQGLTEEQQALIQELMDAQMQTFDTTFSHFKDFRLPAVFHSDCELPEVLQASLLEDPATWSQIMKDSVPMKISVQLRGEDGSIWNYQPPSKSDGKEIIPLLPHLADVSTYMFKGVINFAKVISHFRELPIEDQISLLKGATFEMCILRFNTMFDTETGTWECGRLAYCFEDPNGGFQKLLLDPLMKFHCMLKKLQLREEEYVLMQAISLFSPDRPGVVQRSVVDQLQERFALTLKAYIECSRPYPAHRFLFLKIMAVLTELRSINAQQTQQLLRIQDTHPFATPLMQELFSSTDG
Structure (SMILES),Potency [1],Potency [2],Potency [3],Potency [4],Potency [5],outcome [6],outcome [7],outcome [8],outcome [9],outcome [10],Potency [11],Potency [12],Potency [13],outcome [14],Potency [15],Potency [16],max activation [17] [%]
C=CC(OCC)OCC,inactive,inactive,inactive,inactive,inactive,inactive,inactive,inactive,inactive,inactive,inactive,inactive,inactive,inactive,inactive,,
Cc1cc(Cl)c(C)cc1Cl,inactive,inactive,inactive,inactive,inactive,inactive,inactive,inactive,inactive,inactive,inactive,inactive,inactive,inactive,inactive,inactive,
CCCCCCCCCCl,inactive,inactive,inactive,inactive,inactive,inactive,,inactive,inactive,inactive,inactive,inactive,inactive,inactive,inactive,,
COC(=O)[C@@H]1[C@H]2C[C@H]3c4[nH]c5ccccc5c4CCN3C[C@@H]2CC[C@@H]1O,inactive,inactive,inactive,inactive,,inactive,inactive,inactive,inactive,inactive,inactive,inactive,inactive,inactive,inactive,,
OC[C@H](Cc1cccc(O)c1)[C@H](CO)Cc1cccc(O)c1,inactive,inactive,inactive,inactive,inactive,,inactive,inactive,inactive,inactive,,,inactive,inactive,inactive,inactive,
O=C(O)c1cc(Br)c(O)c(Br)c1,inactive,inactive,inactive,inactive,inactive,inactive,inactive,inactive,,inactive,,inactive,inactive,inactive,inactive,inactive,
O=P(O)(O)OP(=O)(O)O,inactive,inactive,inactive,inactive,inactive,,inactive,inactive,inactive,inactive,inactive,,inactive,,inactive,,1.84
Cc1ccccc1C(=O)Nc1ccc(C(=O)N2CCCC(N(C)C)c3ccccc32)cc1 (centres undefined),inactive,inactive,inactive,inactive,inactive,,inactive,inactive,inactive,inactive,,3.76 µM (active),,,inactive,,
ClCCCl,inactive,inactive,inactive,inactive,inactive,inactive,inactive,inactive,inactive,inactive,inactive,,inactive,inactive,inactive,,
